Compounds without any hit were thinned out: in the full panel of roughly 83,000, 20% have a hit.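 How to read the values: 0–100, growth inhibition (40 = 60% inhibited); 0, no net growth; -100 to 0, cell death (-40 = 40% of starting cells died; -100 = all dead).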 Values without a mark were called inactive. Calls of active or inactive are those of the source. Rule for the calls: active = growth percent below 10; inactive = the rest.
Columns and labels:
Experiment in all cases: NCI-60 one-dose screen, 48 h (100 = growth as untreated, 0 = no growth, -100 = all killed)
Conditions in all cases: 10 µM unless noted
SK-MEL-2 melanoma = tested on: SK-MEL-2 melanoma
EKVX NSCLC = tested on: EKVX NSCLC
SN12C renal = tested on: SN12C renal
UO-31 renal = tested on: UO-31 renal
TK-10 renal = tested on: TK-10 renal
ACHN renal = tested on: ACHN renal
CAKI-1 renal = tested on: CAKI-1 renal
CCRF-CEM leukemia = tested on: CCRF-CEM leukemia
MOLT-4 leukemia = tested on: MOLT-4 leukemia

SMILES | growth (SK-MEL-2 melanoma) | growth (EKVX NSCLC) | growth (SN12C renal) | growth (UO-31 renal) | growth (TK-10 renal) | growth (ACHN renal) | growth (CAKI-1 renal) | growth (CCRF-CEM leukemia) | growth (MOLT-4 leukemia)
O=C1CCC(NC(=S)Nc2ccccc2)N1 (centres undefined) | 103% | 117% | 97.4% | 95.3% | 101% | 109% | 106% | 97.2% | 106%
COc1ccc(OC)c(/C=C/[C@H]2O[C@@H](C)[C@H](O)[C@@H]2O)c1 | 91.2% | 107% | 106% | 91.5% | 95.7% | 106% | 96.9% | 98.3% | 93.2%
C#CCNC(=O)[C@H](Cc1ccccc1)NC(=O)[C@]12CC[C@@H](C(=C)C)[C@@H]1[C@H]1CC[C@@H]3[C@@]4(C)Cc5c([nH]c6ccccc56)C(C)(C)[C@@H]4CC[C@@]3(C)[C@]1(C)CC2 | 95.5% | 94% | 93.6% | 90.3% | 90.4% | 94.8% | 86.8% | 91.6% | 93.7%
CC(=O)OCCCCCNc1ccccc1 | 102% | 104% | 103% | 88.1% | 107% | 101% | 95.7% | 103% | 91.3%
COc1cccc2c1C(=O)c1c(O)c3c(c(O)c1C2=O)C[C@@](O)(C(=O)CO)C[C@@H]3O[C@H]1C[C@H](N)[C@@H](O)[C@H](C)O1 | -72.9% (active) | 3.85% (active) | 10% | 11.8% | 6.82% (active) | -36.9% (active) | 25.1% | -20.5% (active) | -0.0958% (active)
O=C(N/N=C/c1ccc(O)c(O)c1)c1sc2ccccc2c1Cl | -13.4% (active) | 98.3% | 77.1% | 61% | 109% | 62.9% | 84.7% | 14.1% | 43.7%
CCCCCCNC(=O)Oc1ccc(/C(=C(/CC)Cc2ccccc2)c2ccc(OCCN(CC)CC)cc2)cc1 | 99.8% | 81% | 73.5% | 58% | 93.1% | 89.4% | 91% | 45.4% | 35.2%
O=C1/C(=C\c2cn(Cc3ccccc3)c3ccc(Br)cc23)c2ccccc2N1c1c(Cl)cccc1Cl | 101% | 89.2% | 97.7% | 87.3% | 102% | 104% | 83% | 96.8% | 95.8%
O=C(CN1CCOCC1)Nc1ccc2ncnc(Nc3ccc(Oc4cccc(F)c4)c(Cl)c3)c2c1 | 93.6% | 29.8% | 48.9% | 31.6% | 39.5% | 24.1% | 38.3% | 82.3% | 64.8%
CC(=O)OC1CCC2(C)C(CCC3C4CC=C(C(C)=O)C4(C)OC(=O)CC32)C1 (centres undefined) | 17.7% | 87.2% | 57.8% | 21.3% | -20.2% (active) | 7.04% (active) | 39.4% | -27.5% (active) | -37.1% (active)
N/C(=N\N=C\c1cc2ccccc2[nH]1)N/N=C/c1cc2ccccc2[nH]1 | 100% | 79.7% | 89.9% | 74.1% | 116% | 109% | 87.3% | 84.4% | 84.6%
CCSc1ccc2c(c1)N(CCCN1CCN(C)CC1)c1ccccc1S2 | 69% | 59.3% | 57.6% | 9.67% (active) | 55.6% | 43.5% | 50% | 27.9% | 18.5%
O=C(CSc1nc2sc3c(c2c(=O)n1Cc1ccccc1)CCCC3)N1CCN(c2ccccc2)CC1 | 106% | 99.6% | 110% | 76.8% | 104% | 104% | 92.9% | 97.7% | 92.8%
CCCCCCOc1ccc(C(=N)N(CCCC)CCCC)c2ccccc12 | -85.6% (active) | -75.4% (active) | -86.5% (active) | -93.9% (active) | -92.4% (active) | -92% (active) | -83.7% (active) | -12.8% (active) | -38.4% (active)
C=CCn1c(SCC(=O)Nc2ccc(C(=O)/C=C/c3cc(OC)c(OC)c(OC)c3)cc2)nnc1-c1cc(-c2ccc(S(C)(=O)=O)cc2)nc2ccccc12 | 103% | 90.9% | 88.5% | 78.4% | 159% | 91.9% | 77.3% | 35% | 56.3%
Cc1nn(-c2ccccc2)c(N2CCOCC2)c1/C=N/N=c1\sc2ccccc2n1C | 105% | 82.2% | 81.7% | 65.2% | 129% | 82.4% | 67.3% | 67.3% | 58.6%
CCCc1cc2c(cc1Br)OCO2 | 98% | 94.4% | 97.3% | 95% | 100% | 105% | 104% | 96.5% | 110%
O=S(=O)(NCCCNc1nccc(-c2c(-c3cccc(O)c3)nc3occn23)n1)c1ccc(Br)cc1 | 54.3% | 105% | 80.3% | 90.8% | 135% | 84.9% | 75.6% | 87.9% | 72.9%
CC(c1ccccc1)n1ccnc1CO (centres undefined) | 111% | 93.3% | 102% | 95.4% | 88.2% | 103% | 88.9% | 105% | 107%
C=C(C)[C@@H]1CC[C@]2(C(=O)NCCCN(CCC#N)CCC#N)CC[C@]3(C)[C@H](CC[C@@H]4[C@@]5(C)CCC(=O)C(C)(C)[C@@H]5CC[C@]43C)[C@@H]12 | 105% | 91% | 98.2% | 87.3% | 98.4% | 107% | 94.4% | 106% | 110%
Fc1cc(C2=NNC(c3ccc[nH]3)C2)ccc1-n1ccc(C(F)(F)F)n1 (centres undefined) | 102% | 84.7% | 85.6% | 52.1% | 117% | 91% | 66.5% | 68.3% | 77.5%
CO[C@@H]1[C@H](N(C)C(=O)c2ccccc2)C[C@@H]2O[C@]1(C)n1c3ccccc3c3c4c(c5c6ccccc6n2c5c31)C(=O)NC4=O | 55.1% | 27.9% | 33.4% | -35.6% (active) | -20.3% (active) | 35.4% | -10.8% (active) | 44.5% | 32.8%
CC(=O)c1c(-c2ccc(OC(F)(F)F)cc2)nc2ccccn12 | 81.5% | 96% | 103% | 81.6% | 6.58% (active) | 95.7% | 92.4% | 109% | 118%
COc1cc2nc(-c3ccc(C(F)(F)F)cc3)cc(OCCCN3CCC(O)CC3)c2cc1OC | 47.6% | 59.8% | 37.4% | 24.2% | 85.7% | 31.2% | -6.95% (active) | 34.2% | 35.3%
[O-][n+]1ccccc1CCN(O)CCc1cccc[n+]1[O-] | 92.9% | 99.4% | 105% | 75.5% | 104% | 95.8% | 94.7% | 99.5% | 98%
COc1cc2nc(-c3ccc(C(F)(F)F)cc3)cc(OCCN3CCC(O)CC3)c2cc1OC | 103% | 61.9% | 57.5% | 52.4% | 86.1% | 75.5% | 34.6% | 84.8% | 77%

— PubChem BioAssay (NCI)
